A short description of test [1]: AP1 Signaling Pathway (AID 357). Note: % is set by controls: 0 for no effect and ±100 for the full control effect. Particulars: ME-180 AP-1-bla reporter, EGF-induced, beta-lactamase ratio, 5 h. A digest of the protocol: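 Cells are seeded overnight, exposed to compound titrations and an EC50 level of EGF for 5 hours at 37 °C, then loaded with CCF4 dye for 2.5 hours. Beta-lactamase activity under the AP-1 element is read as a blue/green ratio.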

For test [2], the target named is Cytochrome P450 1A2 (Homo sapiens) (UniProt P05177). The test can be described thus: p450-cyp1a2 (AID 410; calls by dose curve; note: potency is the fitted concentration of half-maximal effect;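 for activity change, negative = inhibition: -100% = full effect of reference inhibitor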). Particulars: recombinant CYP1A2, luciferin-ME demethylation, luminescence; series mostly up to 57 µM. A digest of the protocol: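 20nM CYP1A2, 100uM Luciferin-ME (=Km), 100mM KPO4; cpd 10 min RT; +NADPH regen, 60 min RT; stop/detect 20 min; luminescence. Normalized to furafylline 57 uM = full inhibition.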

The nature of test [3]: NFAT Signaling Pathway (AID 444).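 Note: carbachol stimulus at about its EC50 of 1 µM final; % is set by controls: 0 for no effect and ±100 for the full control effect.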 The conditions noted are these: Jurkat NFAT-bla M1, carbachol, beta-lactamase ratio, 5 h. A digest of the protocol: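 Read-out: CCF4 FRET ratio (460 nm/530 nm) after 1 h RT dye loading, used for %activity and AC50 from titration series. Cells: Jurkat NFAT-β-lactamase/M1 line, treated with compound plus 1 uM carbachol for 5 h, 37 °C.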
Test [4] is described as follows: Stat Signaling Pathway (AID 446).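 Note: ME-180 cervical cancer cells given 40 pM IL-6 alongside compound; SIE-controlled beta-lactamase reporter measured as 460/530 nm FRET emission ratio; % is set by controls: 0 for no effect and ±100 for the full control effect.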 The conditions noted are these: ME-180 (cervical carcinoma) SIE beta-lactamase reporter, IL-6 stimulated, 5 h. A digest of the protocol: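 Normalization used AC90 stimulation (300 pM IL-6) and AC90 inhibition (125 nM pan-JAK inhibitor at 40 pM IL-6). The underlying signal is SIE-driven beta-lactamase in ME-180 cells after 5 h IL-6 exposure with compound.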

Test [5] concerns the target Glucocorticoid receptor (Homo sapiens) (UniProt P04150). The experiment in a line: GR-GFP Redistribution (AID 450;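 active = compounds whose dose series gives a full or clear partial fitted curve of increased nuclear translocation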; note: potency is the fitted concentration of half-maximal effect). Particulars: U2OS GR-GFP nuclear translocation, laser cytometry, 2 h.
The target is the same in test [6]. The experiment in a line: GR-EFC Redistribution (AID 451; calls by dose curve; note: potency is the fitted concentration of half-maximal effect). The conditions noted are these: CHO-K1 GR-EFC translocation, beta-gal luminescence, 2 h. A digest of the protocol: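 Translocation of GR-ED fusion to nuclear EA restores b-gal, read by luminescence after 1 h room-temperature detection. Engineered CHO-K1 biosensor cells, 1,000/well, exposed 2 h at 37 C to titrations up to 46 uM final.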

Test [7] concerns the target Mitogen-activated protein kinase 10 (Mus musculus) (UniProt Q61831). The experiment in a line: JNK3 AlphaScreen Assay (AID 530).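 Note: kinase came from lysate of stimulated human HepG2 cells; signal reports phosphorylation of biotinylated GST-cJun 1-79 at Ser73 with 10 µM ATP; % is set by controls: 0 for no effect and ±100 for the full control effect.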 Particulars: JNK3 lysate, c-Jun phosphorylation; series mostly up to 57.1 µM. A digest of the protocol: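 Kinase buffer: 20 mM Tris-HCl pH 7.6, 10 mM MgCl2, 1 mM DTT, 0.1 mM Na3VO4, 0.01% Tween-20; ATP 10 uM. Substrate biotin-GST-cJun(1-79), enzyme from activated HepG2 lysates. Detection by Ser73 phospho-antibody AlphaScreen.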
(In general: In Alpha technology, singlet oxygen from a donor bead excites a nearby acceptor bead.)

Test [8] has as its target 3',5'-cyclic-AMP phosphodiesterase 4B (Homo sapiens) (UniProt Q07343). The test can be described thus: qHTS Assay for Inhibitors of PDE-IV (AID 607; active = well fitted activation curve with a large enough effect in the main read-out, with a control signal flat, not every such curve was filed as active; note: % of control where 0% means no effect). Particulars: HEK293 ACTOne CNG channel cells, membrane potential fluorescence; series mostly up to 22.9 µM. A digest of the protocol:
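HEK293 ACTOne cells with CNG channel (1000/well), endogenous PDE4; membrane potential dye, compounds up to 22.9 uM final. Fluorescence Ex 535/Em 590; RO 20-1724 (100 uM final) as reference.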
In general terms: qHTS replaces the single test concentration by a dilution series.

The nature of test [9]: qHTS Assay for Lipid Storage Modulators (AID 1519; calls by dose curve). Particulars: Drosophila S3 cells, BODIPY lipid droplet/cell ratio, laser cytometry, cells loaded with oleic acid; for activity change, negative = inhibition: at 25.7 µM (top of the series). A digest of the protocol:
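Cells seeded at 5,000 per well were treated with compounds over a concentration series and loaded with oleic acid (400 uM, as added). Lipid droplet fluorescence (488 nm excitation, 500-530 nm channel) was read by laser-scanning cytometry and normalized to 20 uM Triacsin C.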

The target of test [10] is Ubiquitin carboxyl-terminal hydrolase 1 (Homo sapiens) (UniProt O94782). The test can be described thus: Inhibitors of USP1/UAF1: Pilot qHTS (AID 504865; active = well fitted curve in the direction sought with a large enough effect; an effect the other way counts as inactive or inconclusive;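 note: rhodamine fluorescence freed from ubiquitin-rhodamine substrate followed over time; top concentration of the series differs between compounds; % is set by controls: 0 for no effect and ±100 for the full control effect; nearly all actives have a fitted effect of over 35% in size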). Particulars: purified USP1/UAF1, Ub-rhodamine cleavage fluorescence; series mostly up to 54.9 µM. A digest of the protocol: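 Enzyme-free wells gave the negative control, while test wells held 1nM USP1/UAF1 preincubated with compound for 15 min at room temperature. Ub-Rho at 150nM final started the reaction, and fluorescence at 480/540 nm was recorded kinetically.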

Test [11] has as its target ATP-dependent 6-phosphofructokinase (Trypanosoma brucei brucei) (UniProt O15648). The test can be described thus: qHTS Assay to Find Inhibitors of T. brucei phosphofructokinase: hit validation (AID 492961; active = well fitted curve in the direction sought with a large enough effect; an effect the other way counts as inactive or inconclusive). The conditions noted are these: T. brucei PFK, ADP-Glo luminescence; series mostly up to 24.3 µM. A digest of the protocol: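 Measures ADP output of PFK (1.25 nM) at 0.1 mM ATP, 0.5 mM F6P, pH 8.0 TEA buffer with 5 mM MgCl2. No-enzyme wells define full inhibition; uninhibited enzyme wells define zero.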

Test [12] deals with Luciferin 4-monooxygenase (Photinus pyralis) (UniProt P08659). The test can be described thus: Biochemical firefly luciferase enzyme assay for NPC (AID 624030; active = well fitted curve in the direction sought with a large enough effect; an effect the other way counts as inactive or inconclusive;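 note: purified P. pyralis luciferase at 10 nM with luciferin and ATP substrate; 0% = DMSO and -100% = full luciferase inhibition by PTC124 control; nearly all actives have a fitted effect of over 70% in size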). The conditions noted are these: purified P. pyralis luciferase, luminescence, 5 min; series mostly up to 58.6 µM. A digest of the protocol: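 Direct inhibition of firefly luciferase enzyme (10 nM final, 50 mM Tris Acetate) assessed by luminescence within 5 minutes. Percent activity scaled between DMSO and PTC124 positive control, with concentration-effect curves classified by fit quality and response.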

The nature of test [13]: qHTS profiling for inhibitors of Plasmodium falciparum proliferation (AID 504749; active = well fitted curve in the direction sought with a large enough effect; an effect the other way counts as inactive or inconclusive;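 note: 0% = DMSO vehicle and full inhibition = artemisinin control; nearly all actives have a fitted effect of over 60% in size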). The conditions noted are these: P. falciparum in erythrocytes, SYBR Green DNA, 72 h, at 28.7 µM (top of the series). A digest of the protocol: (§1)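 In a 72 h erythrocytic culture (37 C, humidified, 5% CO2) at 2.5% hematocrit and 0.3% starting parasitemia, compounds were tested; SYBR Green I in detergent lysis buffer stained parasite DNA overnight.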

The test system of another test is AS120. Described as above. The conditions noted are these: P. falciparum in erythrocytes, SYBR Green DNA, 72 h; series mostly up to 28.7 µM. A digest of the protocol: as §1
The next test concerns CP201. The test is described as above. The conditions noted are these: P. falciparum in erythrocytes, SYBR Green DNA, 72 h; series mostly up to 12.8 µM. A digest of the protocol: as §1
For another test, the system named is CP238. The description is as above. The conditions noted are these: P. falciparum in erythrocytes, SYBR Green DNA, 72 h; series mostly up to 12.8 µM. A digest of the protocol:
as §1

The test system of another test is CP262. Described as above. Particulars: P. falciparum in erythrocytes, SYBR Green DNA, 72 h; series mostly up to 12.8 µM. A digest of the protocol: as §1
The test system of another test is CP265. Described as above. Particulars: P. falciparum in erythrocytes, SYBR Green DNA, 72 h; series mostly up to 12.8 µM. A digest of the protocol: as §1
A further test concerns FAB9. The test is described as above. Particulars: P. falciparum in erythrocytes, SYBR Green DNA, 72 h; series mostly up to 12.8 µM. A digest of the protocol:
as §1

Another test concerns JCK. Described as above. Particulars: P. falciparum in erythrocytes, SYBR Green DNA, 72 h; series mostly up to 12.8 µM. A digest of the protocol:
as §1

[14] abbreviates: measured here: cell count channel max response.
[15] abbreviates: measured here: lipid channel max response.

Values joined by “and” are separate entries in the source; they are usually repeats but may differ in a detail not shown here. Identical values can stand only once. Records with an inconclusive call do not appear. Active and inactive are the calls of the source. Unless noted, calls come from the whole dose curve; as a rule, active = well fitted curve in either direction with a large enough effect (not every such curve was filed as active); inconclusive = small, poorly fitted or top-dose-only effect, or another doubt; inactive = flat fitted curve, though single readings scatter. A value given as a limit tells only on which side of the number the result lay.

Chain of 3',5'-cyclic-AMP phosphodiesterase 4B (Homo sapiens) (Q07343 whole entry, looked up): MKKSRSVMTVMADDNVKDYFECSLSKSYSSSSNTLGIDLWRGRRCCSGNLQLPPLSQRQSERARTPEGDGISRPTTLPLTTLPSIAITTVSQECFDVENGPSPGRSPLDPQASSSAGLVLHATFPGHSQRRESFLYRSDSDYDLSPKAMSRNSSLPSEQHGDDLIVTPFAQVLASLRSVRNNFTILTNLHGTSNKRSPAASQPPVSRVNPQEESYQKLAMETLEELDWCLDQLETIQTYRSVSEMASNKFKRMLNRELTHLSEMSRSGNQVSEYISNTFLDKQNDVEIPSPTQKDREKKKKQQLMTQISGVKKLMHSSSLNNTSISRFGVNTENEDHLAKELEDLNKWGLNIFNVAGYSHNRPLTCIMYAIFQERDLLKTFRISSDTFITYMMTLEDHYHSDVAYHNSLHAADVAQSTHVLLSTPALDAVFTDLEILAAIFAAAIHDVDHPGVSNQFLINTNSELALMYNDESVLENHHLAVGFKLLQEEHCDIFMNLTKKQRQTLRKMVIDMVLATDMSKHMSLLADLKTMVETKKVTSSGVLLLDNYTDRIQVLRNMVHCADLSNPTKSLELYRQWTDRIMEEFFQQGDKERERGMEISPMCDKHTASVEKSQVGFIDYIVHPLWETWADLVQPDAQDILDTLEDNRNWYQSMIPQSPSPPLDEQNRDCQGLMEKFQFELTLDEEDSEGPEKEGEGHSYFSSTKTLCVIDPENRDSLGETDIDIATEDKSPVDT
Chain of Cytochrome P450 1A2 (Homo sapiens) (P05177 whole entry, looked up): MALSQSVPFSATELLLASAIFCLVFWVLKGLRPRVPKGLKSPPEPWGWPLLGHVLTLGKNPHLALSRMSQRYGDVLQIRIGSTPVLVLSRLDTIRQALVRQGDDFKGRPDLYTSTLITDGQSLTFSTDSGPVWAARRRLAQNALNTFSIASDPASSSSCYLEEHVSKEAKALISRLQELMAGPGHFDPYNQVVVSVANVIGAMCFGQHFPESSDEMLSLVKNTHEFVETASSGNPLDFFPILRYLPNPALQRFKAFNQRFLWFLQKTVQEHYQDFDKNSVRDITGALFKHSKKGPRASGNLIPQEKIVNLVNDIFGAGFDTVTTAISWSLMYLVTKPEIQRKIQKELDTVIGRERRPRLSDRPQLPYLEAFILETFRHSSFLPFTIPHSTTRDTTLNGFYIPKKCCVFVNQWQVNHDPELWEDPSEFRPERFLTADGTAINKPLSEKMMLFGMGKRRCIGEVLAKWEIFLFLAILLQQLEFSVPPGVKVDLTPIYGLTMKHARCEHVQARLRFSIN
Chain of Glucocorticoid receptor (Homo sapiens) (P04150 whole entry, looked up, the tested form may be a part): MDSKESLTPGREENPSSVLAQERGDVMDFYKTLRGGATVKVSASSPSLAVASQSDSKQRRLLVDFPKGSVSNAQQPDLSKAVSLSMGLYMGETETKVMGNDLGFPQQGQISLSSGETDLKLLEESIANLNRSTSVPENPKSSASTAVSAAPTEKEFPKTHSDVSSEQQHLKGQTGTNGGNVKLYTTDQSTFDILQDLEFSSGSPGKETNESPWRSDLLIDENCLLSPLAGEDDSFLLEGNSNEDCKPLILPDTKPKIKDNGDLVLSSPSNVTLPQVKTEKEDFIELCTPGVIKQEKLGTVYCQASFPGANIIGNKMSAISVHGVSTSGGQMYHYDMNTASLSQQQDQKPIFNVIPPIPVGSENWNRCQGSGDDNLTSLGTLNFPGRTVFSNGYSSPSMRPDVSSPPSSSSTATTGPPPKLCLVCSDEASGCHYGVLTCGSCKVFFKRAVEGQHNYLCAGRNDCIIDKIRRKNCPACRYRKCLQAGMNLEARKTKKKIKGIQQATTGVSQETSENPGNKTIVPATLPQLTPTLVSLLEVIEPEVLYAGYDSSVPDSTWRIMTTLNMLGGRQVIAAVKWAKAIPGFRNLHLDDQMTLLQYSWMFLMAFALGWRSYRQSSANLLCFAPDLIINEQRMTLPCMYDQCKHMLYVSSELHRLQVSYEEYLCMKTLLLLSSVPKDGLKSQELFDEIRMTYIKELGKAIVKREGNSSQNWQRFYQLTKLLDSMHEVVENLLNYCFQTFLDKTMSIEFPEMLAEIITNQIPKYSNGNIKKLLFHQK
Chain of Ubiquitin carboxyl-terminal hydrolase 1 (Homo sapiens) (O94782 whole entry, looked up): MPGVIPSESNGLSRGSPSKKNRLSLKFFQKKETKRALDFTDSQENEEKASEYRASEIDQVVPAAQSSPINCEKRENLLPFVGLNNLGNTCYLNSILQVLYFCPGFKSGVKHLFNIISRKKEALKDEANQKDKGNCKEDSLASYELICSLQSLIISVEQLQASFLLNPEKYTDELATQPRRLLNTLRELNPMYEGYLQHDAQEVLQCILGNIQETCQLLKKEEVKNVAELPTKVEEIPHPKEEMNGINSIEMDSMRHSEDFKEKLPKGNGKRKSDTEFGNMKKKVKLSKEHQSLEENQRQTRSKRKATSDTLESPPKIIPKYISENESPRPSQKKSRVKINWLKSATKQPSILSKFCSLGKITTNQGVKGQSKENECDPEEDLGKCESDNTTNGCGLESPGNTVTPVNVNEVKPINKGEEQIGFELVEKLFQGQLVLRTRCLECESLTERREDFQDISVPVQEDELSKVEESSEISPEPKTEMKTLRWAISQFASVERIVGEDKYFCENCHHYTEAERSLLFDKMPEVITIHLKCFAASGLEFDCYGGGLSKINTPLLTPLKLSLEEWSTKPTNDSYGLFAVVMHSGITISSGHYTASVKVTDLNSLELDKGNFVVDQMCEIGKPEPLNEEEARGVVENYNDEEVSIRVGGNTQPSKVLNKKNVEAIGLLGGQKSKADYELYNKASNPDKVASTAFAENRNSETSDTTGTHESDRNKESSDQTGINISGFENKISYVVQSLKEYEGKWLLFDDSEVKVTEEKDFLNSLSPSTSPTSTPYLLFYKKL
Chain of Luciferin 4-monooxygenase (Photinus pyralis) (P08659 whole entry, looked up): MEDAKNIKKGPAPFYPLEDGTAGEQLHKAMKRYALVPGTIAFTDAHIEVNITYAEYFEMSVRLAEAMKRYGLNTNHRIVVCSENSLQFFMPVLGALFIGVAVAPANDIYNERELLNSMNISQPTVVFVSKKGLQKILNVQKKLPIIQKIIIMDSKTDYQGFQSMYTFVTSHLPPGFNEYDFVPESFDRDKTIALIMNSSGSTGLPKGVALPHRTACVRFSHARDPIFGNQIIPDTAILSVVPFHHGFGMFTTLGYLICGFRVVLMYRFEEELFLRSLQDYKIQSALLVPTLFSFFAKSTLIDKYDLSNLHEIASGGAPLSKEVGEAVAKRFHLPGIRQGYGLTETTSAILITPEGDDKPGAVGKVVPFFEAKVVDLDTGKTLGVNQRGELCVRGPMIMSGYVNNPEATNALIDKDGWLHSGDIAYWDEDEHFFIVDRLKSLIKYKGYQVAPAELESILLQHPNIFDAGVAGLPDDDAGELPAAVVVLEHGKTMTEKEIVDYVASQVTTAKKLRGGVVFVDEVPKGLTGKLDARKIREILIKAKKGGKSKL
Chain of ATP-dependent 6-phosphofructokinase (Trypanosoma brucei brucei) (O15648 whole entry, looked up): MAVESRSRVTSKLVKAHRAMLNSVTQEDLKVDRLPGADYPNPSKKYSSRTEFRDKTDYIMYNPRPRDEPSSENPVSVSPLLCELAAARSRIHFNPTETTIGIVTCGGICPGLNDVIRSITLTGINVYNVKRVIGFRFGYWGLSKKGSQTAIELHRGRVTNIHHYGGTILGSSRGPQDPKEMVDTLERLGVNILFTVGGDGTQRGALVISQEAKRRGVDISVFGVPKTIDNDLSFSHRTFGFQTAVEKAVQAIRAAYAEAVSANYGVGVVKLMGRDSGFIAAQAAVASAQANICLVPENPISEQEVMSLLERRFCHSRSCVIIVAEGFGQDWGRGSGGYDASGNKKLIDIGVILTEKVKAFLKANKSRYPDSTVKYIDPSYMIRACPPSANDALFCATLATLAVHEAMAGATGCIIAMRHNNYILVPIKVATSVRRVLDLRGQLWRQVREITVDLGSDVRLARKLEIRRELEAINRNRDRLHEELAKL

`O=C(O)/C=C\c1ccc(O)c(O)c1`: the activity change, negative = inhibition was -12.5% (inactive) in test [1] (at 17.2 µM (top of the series)), -5.91% (inactive) in test [1] (at 38 µM (top of the series)), -7.46% [at 38 µM] (inactive) in [3] (at 7.69 µM (top of the series) unless noted) and -3.56% (inactive) in test [9]. Besides, the Potency result in test [2], in test [7], in test [8] and in [10] was “inactive” in each case. For the same molecule, the activity, negative = inhibition in test [4] (at 17.2 µM (top of the series)) is 3.52% (inactive); in test [4] (at 38 µM (top of the series)), 10.1% (inactive). The Potency was > 46 µM (inactive) and > 20.6 µM (inactive) in test [5]; > 46 µM (inactive) and > 20.6 µM (inactive) in test [6]. Also, the results for the max response in test [9] (setting [14]) and in test [9] (setting [15]) were -1.26% and -2.45%, respectively.
With `CCCCCN(CCCCC)C(=O)[C@H](CCC(=O)O)NC(=O)c1ccc(Cl)c(Cl)c1`, the activity change, negative = inhibition in test [1] (at 17.2 µM (top of the series)) is -2.01% (inactive); in test [1] (at 38 µM (top of the series)) it was 3.64% (inactive); in [3] (at 17.2 µM (top of the series)) it was -6.01% (inactive); in test [3] (at 38 µM (top of the series)) it was -3.5% (inactive); in test [9], -1.39% (inactive). Moreover, the Potency result in test [2], in test [7] and in [10] was “inactive” throughout. Besides, the activity, negative = inhibition in test [4] (at 17.2 µM (top of the series)) was -27.7% (inactive); in [4] (at 38 µM (top of the series)), -25.5% (inactive). For the same molecule, the Potency in [5] is > 46 µM (inactive) and > 20.6 µM (inactive); in test [6] it was > 46 µM (inactive) and > 20.6 µM (inactive). Further, the figures for the max response in test [9] (setting [14]) and in test [9] (setting [15]) were -23.7% and -25%, respectively.
On to `Cc1cccc(C)c1OC[C@H](C)N`, for which the activity change, negative = inhibition is 5.64% (inactive) in test [1] (at 17.2 µM (top of the series)); 1.06% (inactive) in test [1] (at 38 µM (top of the series)); 1.67% (inactive) in [3] (at 17.2 µM (top of the series)); 15.4% (inactive) in test [3] (at 38 µM (top of the series)); -0.862% (inactive) in test [9]. In addition, the Potency in test [2] is 2.51 µM (active) and 398 nM (active). Besides, the activity, negative = inhibition is 3.2% (inactive) in test [4] (at 17.2 µM (top of the series)) and -14.2% (inactive) in test [4] (at 38 µM (top of the series)). Moreover, the Potency entry in test [7], in test [8] and in test [10] was “inactive” throughout. Moreover, the max response in test [9] (setting [14]) is -4.34%; in test [9] (setting [15]) it was -6.28%.
Regarding `N[C@@H](CO)C(=O)NNCc1ccc(O)c(O)c1O`, the activity change, negative = inhibition in [1] (at 17.2 µM (top of the series)) was 2.07% (inactive); in test [1] (at 38 µM (top of the series)) it was 14.8% (inactive); in test [3] (at 17.2 µM (top of the series)), -8.03% (inactive); in test [3] (at 38 µM (top of the series)), -7.62% (inactive); in test [9], -1.23% (inactive). For the same molecule, the Potency result (in [2]; in test [8]; in test [10]; in the test with AS120; with CP201; in the test on CP238) was “inactive” in each case. Moreover, the Potency result with CP262, in the test on CP265, in the test on FAB9 and in the test on JCK was “inactive” each time. For the same molecule, the activity, negative = inhibition in [4] (at 17.2 µM (top of the series)) was -0.902% (inactive); in test [4] (at 38 µM (top of the series)), 4.31% (inactive); in [13] (parasite line A) it was 21.9% (inactive); in test [13] (parasite line B), 19.7% (inactive). The max response in [9] (setting [14]) was -4.75%; in test [9] (setting [15]) it was -6.43%. The result in test [11] and in test [12] was inactive.
Turning to `O[C@@](CCN1CCCCC1)(c1ccccc1)C1CCCCC1`, the activity change, negative = inhibition is 7.19% (inactive) in test [1] (at 17.2 µM (top of the series)); 17.8% (inactive) in test [1] (at 38 µM (top of the series)); -51.7% (active) in test [3] (at 17.2 µM (top of the series)); -75.1% (active) in [3] (at 38 µM (top of the series)); -1.35% (inactive) in [9]. In addition, the Potency entry in test [2], in [7] and in test [8] was “inactive” in each case. The activity, negative = inhibition in [4] (at 17.2 µM (top of the series)) was -9.32% (inactive); in [4] (at 38 µM (top of the series)), 15.1% (inactive). Moreover, the max response was -17.3% in test [9] (setting [14]) and -19.7% in [9] (setting [15]).

(Values after PubChem BioAssay (NCATS).)
